PAFAH1B3 inh – PAFAH1B3 (human) inhibition; recombinant PAFAH1B3, FP-rhodamine probe, fluorescence polarization; inhibition, % at 3.39 µM; 340,000 tested, 0.28% active; AID 492972;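 active = inhibition above the screen-wide average of all tested compounds plus 3 SD, cut at about 25% in these data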;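 also: 0% = enzyme with DMSO only and 100% = wells lacking PAFAH1B3 protein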
Target sequence (Q15102 whole entry, looked up): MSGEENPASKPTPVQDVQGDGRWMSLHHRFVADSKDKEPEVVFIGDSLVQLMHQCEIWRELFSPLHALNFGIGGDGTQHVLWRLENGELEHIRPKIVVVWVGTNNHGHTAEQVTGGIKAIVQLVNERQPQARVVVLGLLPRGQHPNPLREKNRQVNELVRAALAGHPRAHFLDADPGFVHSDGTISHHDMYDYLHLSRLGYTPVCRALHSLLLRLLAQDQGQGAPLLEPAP
pPAFAH FP inh – pPAFAH (human) enzyme inhibition | Q13093 | recombinant pPAFAH, FP-rhodamine probe fluorescence polarization | inhibition, % at 3.39 µM | 330,000 tested, 1.5% active;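 active = inhibition above the mean inhibition across the screen plus 3 SD, cut at about 25% in these data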;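 also: inhibitors block binding of the rhodamine activity-based probe so polarization drops; 0% = enzyme with DMSO and 100% = wells lacking pPAFAH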
Fh CTSL1 inh – blocks F. hepatica cathepsin L1 in PFM18AAP counter-screen; recombinant F. hepatica cathepsin L1, Z-Leu-Arg-MCA fluorescence; inhibition, % at 5.96 µM; 300,000 tested, 0.49% active; AID 1906;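 active = inhibition above the mean of all tested compounds plus 3 SD, set per screening campaign, cut at about 17% in these data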;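 also: 0% = plate median of test compound wells and 100% = 1 µM Z-Phe-Ala-diazomethylketone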
PAFAH1B2 FP inh – inhibitors of human PAFAH1B2; recombinant PAFAH1B2, FP-rhodamine activity probe, fluorescence polarization; inhibition, % at 3.39 µM; 340,000 tested, 1.2% active;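 active = inhibition above the mean of all tested compounds plus 3 SD, cut at about 24% in these data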;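 also: 0% = enzyme with DMSO and 100% = wells lacking PAFAH1B2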
Target sequence (P68402 whole entry, looked up): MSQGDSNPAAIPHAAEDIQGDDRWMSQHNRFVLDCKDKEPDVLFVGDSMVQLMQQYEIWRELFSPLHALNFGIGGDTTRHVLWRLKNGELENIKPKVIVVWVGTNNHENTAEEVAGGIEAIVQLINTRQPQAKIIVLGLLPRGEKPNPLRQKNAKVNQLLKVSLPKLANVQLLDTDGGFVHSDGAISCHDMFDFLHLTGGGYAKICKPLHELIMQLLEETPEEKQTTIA
PAFAH2 inh – PAFAH2 (human) inhibition. recombinant PAFAH2, FP-rhodamine activity probe, fluorescence polarization. inhibition, % at 3.39 µM. 340,000 tested, 0.99% active. AID 492956;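 active = inhibition above the mean over all tested compounds plus 3 SD, cut at about 30% in these data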;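 also: inhibitors block probe labeling of enzyme so polarization drops; 0% = enzyme with DMSO and 100% = wells lacking PAFAH2 protein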
PP5 inh – blocks human protein phosphatase 5 activity; P53041; purified PP5c, OMFP substrate fluorescence; inhibition, % at 6.7 µM; 320,000 tested, 0.18% active; AID 1987;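 active = inhibition above the campaign's mean inhibition across all tested compounds plus 3 SD, cut at about 9.5% in these data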;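 also: 0% = DMSO only and 100% = 100 µM cantharidin control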
PAFAH2 FP conf – confirmation of human PAFAH2 inhibitors; AID 493030; inhibition, % at 3.39 µM; recombinant PAFAH2, FP-rhodamine activity probe, fluorescence polarization; 2,300 tested, 65% active; shares compounds with PAFAH2 inh;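 active = mean inhibition over three repeats above a set limit taken from the earlier primary screen, cut at about 30% in these data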;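 also: inhibitor blocks binding of rhodamine activity probe so polarization falls; 0% = enzyme with DMSO and 100% = wells lacking PAFAH2 protein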
Starred values were filed as active, the others as inactive; nt = not tested or not shown. A selection: hits, their analogues and other compounds. The true share with any hit is near 3%.

SMILES	PAFAH1B3 inh	pPAFAH FP inh	Fh CTSL1 inh	PAFAH1B2 FP inh	PAFAH2 inh	PP5 inh	PAFAH2 FP conf
CCCOC(=O)c1cc(-c2ccc(C=O)o2)ccc1Cl	1	14	0	1	-4	0	nt
O=C(COC(=O)c1ccc2c(c1)OCCO2)Nc1ccc(F)cc1	13	nt	nt	1	81*	nt	82*
O=C(NCC1CCCO1)C1CCN(S(=O)(=O)c2ccc(Br)cc2)CC1 (configuration not stated)	0	2	5	23	-4	-10	nt
Cc1ccc(S(=O)(=O)N2CCOCC2)cc1NC(=O)COC(=O)c1ccc2c(c1)OCO2	-4	1	6	-1	64*	-2	52*
COc1ccc(C(=O)OCC(=O)NC(Cc2ccccc2)C(C)=O)cc1S(=O)(=O)N1CCCC1 (configuration not stated)	3	nt	nt	1	35*	nt	32*
O=C(COC(=O)CCc1ccccc1)Nc1ccccc1OC(F)F	-1	13	-6	17	16	0	nt
CC(C)CCNC(=O)C(c1ccncc1)N(Cc1cccs1)C(=O)Cn1nnc(-c2ccc(F)cc2)n1 (configuration not stated)	1	7	5	3	40*	4	13
Cc1csc(NC(=O)c2cc(C)nc3ccccc23)n1	-1	-5	-1	2	-6	-3	nt
CC1CCCCC1NC(=O)COC(=O)c1ccc2c(c1)NC(=O)CS2 (configuration not stated)	-1	-2	nt	5	86*	nt	77*
CSc1ccc(Cl)c(C(=O)OCC(=O)NCC(C)C)c1	0	3	-9	-1	43*	-1	30*
Cc1cnc(C(=O)Nc2nnc(SCc3c(Cl)cccc3Cl)s2)cn1	13	-1	6	1	60*	2	50*
COc1cc(/C=C/C(=O)OCC(=O)NC(=O)NC(C)C)cc(OC)c1OC	4	-2	1	3	0	1	nt
Cc1cc2nccc(-c3ccc(OCCCF)cc3)n2n1	-4	3	-4	4	-4	2	nt
O=C(COC(=O)c1ccc(F)cc1)NCc1ccc(F)cc1	-4	5	nt	-1	31*	0	18
O=C(Nc1cccc(-c2csc(Nc3cccc(C(F)(F)F)c3)n2)c1)c1cc([N+](=O)[O-])cc(C(F)(F)F)c1	7	1	-1	-6	30*	1	-9
CCc1c(C)nc2cc(-c3ccc(Cl)cc3)[nH]n2c1=O	0	9	-1	2	2	-1	nt
C[C@]12CCC(=O)CC1=CCC1C3CC=C(C#N)[C@@]3(C)CC[C@@]12O (some centres not stated)	-3	3	-1	4	1	3	nt
COc1cc(CN2CCN(CC#Cc3ccccc3)CC2CCO)cc(OC)c1 (configuration not stated)	-1	nt	nt	-2	-6	nt	nt
COc1ccc(CCN2C(=O)NC(NS(=O)(=O)c3ccccc3)(C(F)(F)F)C2=O)cc1OC (configuration not stated)	8	5	0	-9	1	0	nt
CCOC(=O)C1CN(S(=O)(=O)c2ccccc2)CCN1S(=O)(=O)c1ccccc1 (configuration not stated)	11	-1	3	6	3	3	nt
O=C(COC(=O)c1ccco1)Nc1ccccc1	4	4	-10	-3	68*	1	66*
CCC1(c2ccc(F)cc2)NC(=O)N(CC(=O)Nc2cc(C)on2)C1=O (configuration not stated)	5	3	nt	2	4	1	nt
O=c1cc(-c2ccc(O)cc2)oc2c1ccc1ccccc12	-6	0	nt	-5	3	2	nt
CNS(=O)(=O)c1cccc(C(=O)OCC(=O)NC2CCCC2)c1	8	6	1	-3	46*	-1	28
COc1cc(/C=C2\C(=O)ON=C2c2ccccc2)cc(Br)c1O	-6	3	-1	2	59*	0	61*
SMILES	PAFAH1B3 inh	pPAFAH FP inh	Fh CTSL1 inh	PAFAH1B2 FP inh	PAFAH2 inh	PP5 inh	PAFAH2 FP conf
NS(=O)(=O)c1cccc(NC(=O)COC(=O)CC2CC3CCC2C3)c1 (configuration not stated)	5	2	-8	21	35*	1	19
O=C(COC(=O)/C=C/c1c(F)cccc1Cl)NCC1CCCO1 (configuration not stated)	2	nt	nt	5	7	nt	nt
Cc1ccc(NS(=O)(=O)c2cc(C(=O)NCc3ccncc3)ccc2C)cc1	-5	nt	nt	1	2	nt	nt
CCN(CC(=O)Nc1ccc(NC(C)=O)cc1)CC(=O)Nc1ccc(Cl)c(Cl)c1	15	-2	1	8	-2	-1	nt
CN1CCN(S(=O)(=O)c2ccc3c(c2)oc(=O)n3C)CC1	8	1	1	3	0	0	nt
COc1ccc(C(=O)OCn2nnc3ccccc3c2=O)cc1	-4	-2	-5	8	43*	-1	37*
COc1ccc(CCNC(=O)c2cc(-c3ccncc3)nc3ccc(S(=O)(=O)N4CCOCC4)cc23)cc1OC	0	-5	0	-3	1	-1	nt
Cc1ccc(S(=O)(=O)Nc2cccc(C(=O)NCC(C)(C)N3CCOCC3)c2)cc1F	8	6	-4	3	1	-1	nt
CCOC(=O)c1ccc(N2C(=O)C3CCOc4ccccc4C32)cc1 (configuration not stated)	10	-1	nt	9	80*	2	63*
O=C(COC(=O)/C=C/c1ccc(F)cc1)NCc1ccco1	3	12	-5	2	47*	2	29
CC/C(=N/OC(=O)c1cccc(C)c1)C(=O)c1cccs1	2	5	4	2	37*	-1	27
CCN(c1ccccc1)S(=O)(=O)c1ccc(OC)c(NC(=O)Cc2ccc(OC)c(OC)c2)c1	1	2	nt	6	1	2	nt
CC/C(=N/N=C(/CC)c1ccc(O)cc1)c1ccc(O)cc1	1	4	-3	7	2	1	nt
CC(C)(C)S(=O)(=O)c1cnc2c(S(=O)(=O)c3ccccc3)cnn2c1N	1	5	2	-2	30*	0	0
O=C(COC(=O)CNC(=O)c1ccccc1F)Nc1ccc2c(c1)OCCO2	2	5	0	0	0	-3	nt
Cc1ccc(S(=O)(=O)NC(CC(=O)O)c2ccco2)cc1 (configuration not stated)	-3	6	-2	9	-3	0	nt
COc1ccc2c(C(=O)c3ccc(Cl)cc3)n(CCCC(N)=O)[n+]([O-])c2c1	-4	5	-4	1	9	1	nt
COc1ccc(OC)c(/C=C/C(=O)OCC(=O)NCc2cccs2)c1	9	-2	nt	3	46*	1	50*
CCC(=O)Nc1ccc(C(=O)n2ccc(C)n2)cc1	9	-9	-6	5	59*	1	61*
CC1=NN(c2ccccc2)C(=O)/C1=C/c1ccc(Cl)cc1	7	nt	nt	9	14	nt	nt
N#CC1(NC(=O)COC(=O)c2ccccc2SCC(=O)N2CCCC2)CCCCC1	-2	9	-7	-8	81*	0	80*
